Experimental findings from PubChem BioAssay (NCATS) are described below.

Inconclusive results are not listed. A number with no mark means an inactive call. Active and inactive are the calls of the source. Calls follow the shape of the dose curve; as a rule, active = well fitted inhibition curve with a large enough effect; inconclusive = small, poorly fitted or top-dose-only effect; inactive = no such curve, though single readings can be large or run the other way.
% is scaled to controls: 0 for no effect and ±100 for the full control effect.

The experiment can be described thus: HTS Assay for Allosteric Antagonists of the Human D2 Dopamine Receptor: Hit Validation in HTRF (AID 624455).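 Also: stable D1 dopamine receptor cell line scored for blocking the D1 response.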 The note with it: Cells stably expressing D1 dopamine receptor, inhibition mode; series mostly up to 46.1 µM; activity, negative = inhibition: at the top concentration. An excerpt:
Dopamine receptors (DARs) are involved in the etiology and/or therapy of a number of neuropsychiatric and endocrine disorders. For instance, all receptor-based antiparkinsonian drugs work via stimulating the D2 DAR subtype whereas all FDA-approved antipsychotic agents are antagonists of this receptor. […] There are three different types of allosteric modulators that we are seeking, two of which will stimulate or augment receptor signaling, allosteric agonists and potentiators, while the third, allosteric antagonists, will attenuate receptor signaling. The present primary screening assay measures compound antagonism after an EC80 addition of dopamine by tracking calcium flux in a […], inducible Hek293 Trex D2 cell line. This assay measures activity of the hits in the D1 HTRF assay.
NIH Chemical Genomics Center [NCGC]
NIH Molecular Libraries Probe Centers Network [MLPCN]
Assay Submitter (PI): David Sibley
Cells stably expressing the D1 dopamine receptor will be run in an HTRF assay and compounds will be examined for the ability to inhibit the D1 mediated response.
Regarding `CCN1CCC[C@H]1CNC(=O)c1cc(S(N)(=O)=O)ccc1OC`, the “activity, negative = inhibition” value is 4.54%.

As for `COC(=O)[C@@H]1[C@H]2C[C@H]3c4[nH]c5ccccc5c4CCN3C[C@@H]2CC[C@@H]1O`, the “activity, negative = inhibition” value is -3.95%.

Consider `COc1ccc(Cc2nccc3cc(OC)c(OC)cc23)cc1OC`, for which the “activity, negative = inhibition” value is 9.02%.

In the case of `CC(=O)N[C@@H](CS)C(=O)O`, the “activity, negative = inhibition” value was 16.1%.

With `CCCNC(=O)NS(=O)(=O)c1ccc(Cl)cc1`, the “activity, negative = inhibition” value is 3.84%.

Take `Cc1cccc(C)c1OCC(C)N` (stereo not given): the “activity, negative = inhibition” value is 4.71%.

On to `O=C1NCC2(CCN(CCc3ccccc3)CC2)O1`, for which the “activity, negative = inhibition” value is -1.36%.

With `O=C1NC(=O)C(c2ccccc2)(c2ccccc2)N1`, the “activity, negative = inhibition” value is 0.377%.

In the case of `NCCS`, the “activity, negative = inhibition” value was 7.24%.

Turning to `CC(C)NCC(O)COc1cccc2[nH]ccc12` (stereo not given), the “activity, negative = inhibition” value is 6.58%.

Consider `COc1cccc(-c2cc(=O)c3ccccc3o2)c1N`, for which the “activity, negative = inhibition” value was 6.73%.

`CCN(CC)CCNC(=O)c1ccc(N)cc1`: the “activity, negative = inhibition” value is 0.814%.

On to `C[N+](C)(C)CC(=O)O`, for which the “activity, negative = inhibition” value is -3.09%.

As for `CC(=O)c1ccc(S(=O)(=O)NC(=O)NC2CCCCC2)cc1`, the “activity, negative = inhibition” value was 3.04%.

As for `CCN(CC)C(=O)c1ccc(O)c(OC)c1`, the “activity, negative = inhibition” value was -2.32%.

In the case of `O=c1c(-c2ccc(O)cc2)coc2cc(O)ccc12`, the “activity, negative = inhibition” value was -5.12%.

As to `CC1=C(/C=C/C(C)=C/C=C/C(C)=C/C(=O)Nc2ccc(O)cc2)C(C)(C)CCC1`, the “activity, negative = inhibition” value is 0.201%.

With `CN(C)CCC(c1ccccc1)c1ccccn1` (stereo not given), the “activity, negative = inhibition” value was 19.5%.

On to `Clc1ccc(C(c2ccc(Cl)cc2)n2cc[n+](CC(OCc3ccc(Cl)cc3Cl)c3ccc(Cl)cc3Cl)c2)cc1` (stereo not given), for which the “activity, negative = inhibition” value was -7.68%.

For the compound `O=C(NCCN1CCOCC1)c1ccc(Cl)cc1`, the “activity, negative = inhibition” value is -2.78%.

`C[N+](C)(C)CCCCCC[N+](C)(C)C`: the call was inactive.

Turning to `CC(=O)O[C@]1(C(C)=O)CC[C@H]2[C@@H]3C=C(Cl)C4=CC(=O)[C@@H]5C[C@@H]5[C@]4(C)[C@H]3CC[C@@]21C`, the “activity, negative = inhibition” value is 4.32%.

As for `COc1ccccc1N1CCN(CCCNc2cc(=O)n(C)c(=O)n2C)CC1`, the “activity, negative = inhibition” value is -3.21%.

For `CCCCC1C(=O)N(c2ccccc2)N(c2ccccc2)C1=O`, the “activity, negative = inhibition” value is -4.65%.

Consider `CCN(CC)CCOC(=O)c1ccc(N)cc1`, for which the “activity, negative = inhibition” value was -0.106%.

As for `CC(C)OC(=O)C(C)(C)Oc1ccc(C(=O)c2ccc(Cl)cc2)cc1`, the “activity, negative = inhibition” value was 0.908%.

As for `CCCCCN(C)CCC(O)(P(=O)(O)O)P(=O)(O)O`, the “activity, negative = inhibition” value is 0.141%.

As to `O=c1cc(-c2ccc(O)cc2)oc2cc(O)cc(O)c12`, the “activity, negative = inhibition” value is 3.04%.

For the compound `CC(C)(C)c1ccc(C(O)CCCN2CCC(C(O)(c3ccccc3)c3ccccc3)CC2)cc1` (stereo not given), the “activity, negative = inhibition” value was -1.44%.

As to `O=C(O)CCc1nc(-c2ccccc2)c(-c2ccccc2)o1`, the “activity, negative = inhibition” value was 6.69%.

For `CC1(C)CCC2=C(O1)c1ccccc1C(=O)C2=O`, the “activity, negative = inhibition” value is -0.507%.

`Clc1ccc(Cn2c(CN3CCCC3)nc3ccccc32)cc1`: the “activity, negative = inhibition” value was -1.46%.

For `CC/C(=C(\c1ccccc1)c1ccc(OCCN(C)C)cc1)c1ccccc1`, the “activity, negative = inhibition” value was -5.77%.

Turning to `NC(N)=Nc1nc(CSCC/C(N)=N/S(N)(=O)=O)cs1`, the “activity, negative = inhibition” value was 0.141%.

With `CCn1cc(C(=O)O)c(=O)c2ccc(C)nc21`, the “activity, negative = inhibition” value is 1.2%.
